In ChEMBL document CHEMBL3988442, “University of Dundee, Small-Polar-MMV Screening Library” (2021):
Out of some 38,000 compounds screened, about 1,200 (3.2%) showed an effect of 50% or more. The median lay at about -58%. What follows is part of a selection rich in strong results, with near analogues and random picks from the rest.

Test system: Plasmodium falciparum
Assay: Calibr Malaria Delayed Death Assay SOP
Type: functional, organism-based
Parameters: scale not given: in the data most compounds retested in dose-response had high values
Details: concentration 4.99e-06 (unit not given; other assays of the set use mol/L)

SMILES | Percent Effect
Cc1c(C(=O)NCC2CCN(C)C2)n(C)c2c(C)cccc12 (configuration not stated) | 8.044%
Cc1[nH]ncc1C(=O)NCC(CO)Cc1ccc(Cl)cc1 (configuration not stated) | -37.01%
O=C(C1CCOCC1)N1CCC2(CCN(Cc3nccs3)CC2)CC1.O=C(O)C(F)(F)F | -69.08%
Cc1ccc(N2CCc3sc(C(=O)NCCN4CCCC4)cc32)nn1 | -55.34%
CC(COc1ccccc1)NCc1cn2ccccc2n1 (configuration not stated) | -27.04%
Cc1ccc2cccc(S(=O)(=O)N(C)CC3CCN(C)CC3)c2n1 | 56.89%
O=C(C1CCCC1)N1CCC(C2CCN(Cc3ccc(Cl)cc3)C2)CC1 (configuration not stated) | 62.77%
c1ccc(-n2nnnc2NCc2ccc3c(c2)OCO3)cc1 | -79.7%
CNC(=O)[C@@H]1CC[C@@H]2[C@@H](CCN2Cc2cn(C)c3ccccc23)O1.O=C(O)C(F)(F)F | -13.73%
CC(C)CNC(=O)N1C[C@H]2C[C@H](C(=O)NCc3ccccc3)[C@@H](C1)O2 | -25.06%
O=C(O)C(F)(F)F.O=C(O)C(F)(F)F.O=C(O)[C@]12CCCN(Cc3ccsc3)C[C@H]1CN(c1ccccn1)C2 | -252.9%
O=C(NCCCn1ccnc1)c1cccnc1OCC(F)(F)F | -158.9%
Cc1cc(CN2CCC(CNS(=O)(=O)c3ccccc3F)CC2)c(C)o1 | 78.36%
c1cnn(CCNCc2cnc(N3CCOCC3)nc2)c1 | -160.5%
CCS(=O)(=O)N1CC[C@@H]2[C@H](CC1)N(Cc1cccnc1)CCS2(=O)=O.O=C(O)C(F)(F)F.O=C(O)C(F)(F)F | -78.89%
CCOc1ccc(NC(C)C(=O)Nc2cc(C)no2)cc1 (configuration not stated) | -61.09%
Cc1cc(=O)n2nc(Oc3cccc(I)c3)sc2n1 | 55.78%
Cc1ccccc1CN(CCN(C)C)Cc1ccc(S(C)(=O)=O)cc1 | 79.52%
Cc1ccc(-c2cn[nH]c2C2CCCN(c3ncccn3)C2)cc1 (configuration not stated) | -2.919%
COc1cccc(CNC(=O)N2CCN(Cc3cc(C)on3)CC2)c1 | -21.77%
O=C(C1CCC1)N1CCCC(c2cccc(-n3ccnc3)n2)C1 (configuration not stated) | -55.02%
Cc1cc(CN2CCC(CNS(=O)(=O)c3ccccc3Cl)CC2)c(C)o1 | 52.45%
Cl.Cl.c1ccc2c(c1)C(NC1CCCC1)CC21CCNCC1 (configuration not stated) | 74.54%
NC(=O)C1CCN(c2ncccc2C(=O)N2CCc3ccccc32)C1 (configuration not stated) | -5.535%
CO[C@H]1CCN(c2ncc(F)cn2)[C@@H]2CN(Cc3ccco3)C[C@H]12.O=C(O)C(F)(F)F.O=C(O)C(F)(F)F | 62.54%
O=C(NCc1ccccc1CN1CCOCC1)c1ccc(Br)cc1F | -44.16%

SMILES | Percent Effect
CCC(C)C(=O)N(CC(=O)OC)c1cccc(C)n1 (configuration not stated) | -66.48%
CC(C)Oc1ccccc1-c1cc(CN)ccc1F | 60.74%
CCC(C)NC(=O)Cn1ncc2c1c(C)nn2CC (configuration not stated) | -14.73%
COCCN1CCC(CNC(=O)Nc2ccc(F)c(Cl)c2)C1 (configuration not stated) | -33.14%
OC1(CN2CCCC2)CCCN(Cc2cnc(-c3ccco3)nc2)C1 (configuration not stated) | -86.93%
Cn1ccnc1-c1cn(CCCc2nnc(N)s2)nn1 | -41.76%
CC1c2ncc(COc3cccnc3)n2CCN1C(=O)C1=CCCCC1.O=C(O)C(F)(F)F (configuration not stated) | -13.51%
Cc1cnc(C(=O)N2CCCC(n3cccn3)C2)cn1 (configuration not stated) | -66.69%
Cc1noc(C)c1CNCC1CCN(CC(O)c2ccccc2)CC1 (configuration not stated) | 41.75%
O=C(NCCCN1CCCC1=O)c1nc(-c2ccc3cc[nH]c3c2)no1 | -52.39%
CN(C)S(=O)(=O)N1CCCC(c2cccc(Cc3ccc(Cl)cc3)n2)C1 (configuration not stated) | -15.18%
Cc1ccc(C)c(-n2ccc3nc(N4CCCC4)ncc3c2=O)c1 | -31.4%
COC(=O)c1ccc(N2CCN(CC(=O)NC(N)=O)C(C)C2)cc1 (configuration not stated) | -25.15%
Cc1cccc(CN2CC3(CCN(Cc4ccco4)CC3)OCC2=O)n1.O=C(O)C(F)(F)F.O=C(O)C(F)(F)F | -46.8%
CC(C)Oc1ncnc2c1CCN(Cc1ccc(F)cc1)CC2.O=C(O)C(F)(F)F | 69.87%
Cc1c(C)n(CC(O)CN2CCC(O)CC2)c2c(Cl)cccc12 (configuration not stated) | 43.5%
O=c1[nH]c2cc3c(cc2cc1CN1CCCC1c1ccccn1)CCC3 (configuration not stated) | -51.8%
Cc1cc(-n2cccn2)ccc1CN1C[C@@H](CN(C)C)[C@@H](CO)C1 | 52.18%
Cc1nc(NCc2coc(-c3ccccc3)n2)cc(C2CCNCC2)n1 | -7.041%
Clc1ccc(CN2CCC(C3CCN(Cc4cccnc4)CC3)C2)cc1 (configuration not stated) | 62.84%
CC(=O)N1CCC(NCc2cccnc2N(C)Cc2ccccc2)CC1 | -58.67%
Cc1cccc(N2Cc3nc(N4CCC(C)CC4)ncc3C2=O)c1 | -105.8%
Cn1cc(CNC2CCCOc3c(Cl)cccc32)cn1 (configuration not stated) | 17.16%
COc1ccc(C(C(=O)O)N(C)CCN2CCCC2)cc1F (configuration not stated) | -71.16%
O=C(NCCc1cc(F)ccc1F)NC(CO)c1ccccc1 (configuration not stated) | -122.1%
COCCN(Cc1sccc1C)C(=O)COc1ccccc1O | -70.17%

SMILES | Percent Effect
CC(NC(=O)N1CCC1)c1ccc(S(N)(=O)=O)cc1 (configuration not stated) | -105.8%
CNC(=O)c1cc2c(nc1NCC(C)C)CCN(c1ccncn1)CC2.O=C(O)C(F)(F)F | 13.05%
CN1CCCCCC1C(=O)N1CCCN(c2ccccc2)CC1 (configuration not stated) | 60.61%
Cn1nccc1-c1cnc2n1CCC21CCN(C(=O)C2(C)CC2)CC1 | -43.4%
Cn1cccc1C(O)CNC(=O)COc1ccccc1F (configuration not stated) | -31.9%
NC1CCCCN(Cc2cc(C3CCCCC3)no2)C1 (configuration not stated) | 62.41%
Cc1nn(C)c(N(C)C)c1CNC1CCOc2c(F)cccc21 (configuration not stated) | -94.95%
CN(C)CCN(Cc1ccc(Cl)cc1)C(=O)c1ccn(C)c(=O)c1 | -75.96%
N#CCCNC(=O)c1ccn(-c2ccc3ccccn23)n1 | -51.94%
O=C(CCCn1cncn1)NC1CCc2nccn2C1 (configuration not stated) | -11.39%
COc1cc(CNC(C)Cn2cccn2)cc(Cl)c1OC.Cl (configuration not stated) | -39.22%
Cn1ccnc1NC[C@@H]1CCC[C@@H]2CN(Cc3cccnc3)C[C@@H]21.O=C(O)C(F)(F)F | -26.47%
CC(CNC(=O)c1cc(C2CC2)nc2c1cnn2C)Cn1cccn1 (configuration not stated) | -106.1%
O=C(c1cn(-c2ccccc2Cl)nn1)N1CCN(CCO)CC1 | -52.43%
O=C(O)C1CCN(C(=O)CCn2ccc3cc(Br)ccc32)CC1 | -107.6%
CCN1Cc2cc(F)ccc2N(C(=O)C2CCC2)CCC1=O | -44.87%
Cc1cc(C[C@@H]2CCC[C@H]2NCc2ccc(C(F)(F)F)cc2)on1.O=C(O)CC(O)(CC(=O)O)C(=O)O | -14.83%
COc1c(C)cnc(CN2CCC(C(=O)N(C)C)CC2)c1C | -25.53%
CN1CCCCc2c1nc1c(c2N)CCC1.O=C(O)c1cc([N+](=O)[O-])ccc1Cl | 64.96%
CN1CCc2cc(C(CNS(=O)(=O)c3cccs3)N3CCCC3)ccc21 (configuration not stated) | 13.73%
Cc1ccc(C(=O)Nc2nnc(CC(C)C)s2)c(-n2cnnn2)c1C | -82.26%
Cc1nn(C)c2nc(N3CCNC(=O)C3Cc3ccccc3)sc12 (configuration not stated) | -89.32%
COc1ccc(Cl)cc1NC(=O)N1CCc2nc(NC(C)=O)sc2C1 | -92.85%
Cc1ccc(C(CNCc2ccncc2)N2CCOCC2)s1 (configuration not stated) | -46.8%
O=S(=O)(NCC(O)c1cccs1)c1ccccc1Cl (configuration not stated) | -35.17%
COc1ccc(C(C)NCc2ccsc2)cc1Cn1cccn1 (configuration not stated) | 71.68%

SMILES | Percent Effect
C[C@@H]1CN(C2(C(=O)N3CCOCC3)Cc3ccccc3C2)C[C@H](C)O1 | -24.87%
O=C(c1cnc2ccc(Cl)cc2c1NCc1ccco1)N1CCCCC1 | -150.7%
O=C(Cn1cc(-c2ccccc2)ncc1=O)NC1CCCCC1 | -177.8%
O=C(O)C(F)(F)F.c1cncc(N2CCC3(CCCN(c4ccncc4)C3)CC2)c1 | 46.04%
COc1cc(-c2ccc(F)c3c2OC(CN)C3)cc(OC)c1OC (configuration not stated) | -14%
Cn1cc(CN2CCc3ccc(=O)n(Cc4ccncc4)c3CC2)cn1.O=C(O)C(F)(F)F.O=C(O)C(F)(F)F | -100.7%
CC(C)n1ncc2c1NC(=O)CC21C(=O)Nc2cc(Cl)cc(Cl)c21 (configuration not stated) | -81.88%
Cc1cc(C)cc(CN2CCC3(CC2)CC(Nc2ncccn2)CO3)c1.O=C(O)C(F)(F)F (configuration not stated) | 60.22%
CN(Cc1ccco1)[C@@H]1CN(CC2CCOCC2)C[C@@H]2CCCO[C@@H]21.O=C(O)C(F)(F)F.O=C(O)C(F)(F)F | 11.5%
CN(C)S(=O)(=O)N1CC[C@]2(O)CCN(CCc3cccc(F)c3)C[C@@H]2C1 | 52.04%
CCN1CCn2cc(CNC(=O)c3cnn(C)c3)nc2C1.O=C(O)C(F)(F)F.O=C(O)C(F)(F)F | -97.9%
N#Cc1ccc(OC[C@]23COC[C@H]2CN(Cc2ccccn2)C3)nc1 | -50.77%
CCc1ccc(C(C)NCc2nccn2Cc2ccccc2)o1 (configuration not stated) | -17.05%
CCn1cc(CN2CCCC(COc3ccc(F)cc3)C2)cn1 (configuration not stated) | 75.3%
Cc1cc(C(=O)N(C)CCCn2cccn2)nc(N)n1 | -80.13%
CC(C)c1nnc(CN(C)Cc2ccccc2-c2ccccc2)o1 | -137.8%
Cc1nc(CCC(=O)NCC(N)=O)cc(C2CCNCC2)n1 | -86.52%
Cc1cnn(CC(C)NCc2nc(-c3cccs3)no2)c1 (configuration not stated) | -78.64%
Cc1ccc(S(=O)(=O)NCC(O)c2ccoc2)s1 (configuration not stated) | -144.6%
CC(C)N(CCCNC(=O)C1CCOCC1)S(C)(=O)=O | -53.5%
CNc1cncc(C2CCCN2Cc2cccc(C)n2)n1 (configuration not stated) | -46.34%
CC(=O)N(C)CC(=O)NC(C)c1ccc(OCCC(C)C)cc1 (configuration not stated) | -42.24%
Cc1cccc(CN2C(=O)CO[C@@H]3CN(Cc4cnn(C)c4)C[C@H]32)c1.O=C(O)C(F)(F)F.O=C(O)C(F)(F)F | -89.5%
CCn1cc(S(=O)(=O)N2CCCC2c2ccc(C)o2)cn1 (configuration not stated) | -154.6%
